Source: PubChem BioAssay (National Center for Advancing Translational Sciences (NCATS))
Chronic BCR inh = blocks chronic active B-cell receptor signaling | hit rate 0.05% among 340,000 | Potency, µM (highest dose often 46.1 µM), for inactives: top-dose activity change, negative = inhibition, most hits filed as inhibitors | ABC-DLBCL IkBa-CBG/CBR reporter, luminescence ratio, 4 h; active = well fitted inhibition curve with a large enough effect in the signal ratio, with a control signal flat, not every such curve was filed as active; inconclusive = small, poorly fitted or top-dose-only effect, or effect the other way, or a change in a side signal; the % refers to the signal ratio;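 also: potency is read from the fitted curve at half-maximal effect; plate controls were basal doxycycline-induced cells for no effect and cells given 10 µM MG132 for full effect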
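TMD8 ABC-DLBCL cells carrying doxycycline-inducible green luciferase fused to IkappaBalpha plus unfused red luciferase were exposed to compounds (up to 46 uM) for 4 hrs at 37C. Activity came from the overlap-corrected green/red luminescence ratio.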
MCF10A rereplic = inducers of DNA re-replication in MCF 10A breast cells | MCF 10A DNA re-replication, Hoechst nuclear intensity, 48 h | Potency, µM (highest dose often 46.1 µM), for inactives: top-dose activity, positive = re-replication, actives largely listed as activators | hit rate 2.9% among 350,000 | AID 624296; also: potency is read from the fitted curve at half-maximal effect; % of control where 0% means no effect; nearly all actives have a fitted effect of over 50% in size
TDP1 cell noCPT = qHTS for Inhibitors of human tyrosyl-DNA phosphodiesterase 1 (TDP1): qHTS in cells in absence of CPT | DT40 Tdp1-/- hTDP1 cells, no CPT, ATP luminescence, 48 h | Potency, µM (highest dose often 46.2 µM), without a hit: top-dose activity change, negative = growth inhibition, actives largely listed as inhibitors | hit rate 15% among 420,000 | AID 686978, 2013; also: potency is read from the fitted curve at half-maximal effect; % is scaled to controls: 0 for no effect and ±100 for the full control effect; nearly all actives have a fitted effect of over 55% in size
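Camptothecin absent (DMSO only). Human TDP1-complemented DT40 knockout cells, 400 cells/well, 37 °C for minimum 48 hr; ATP measured via CellTiter-Glo, 30 min dark incubation, luminescence.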
SW480 rereplic = induces DNA re-replication in SW480 colon adenocarcinoma cells. Potency, µM (top dose mostly 46.1 µM), inactives show top-dose re-replication activation, hits mostly activators. SW480 DNA re-replication, Hoechst DNA content imaging, 48 h. hit rate 1.8% among 340,000; also: potency is read from the fitted curve at half-maximal effect; % of control where 0% means no effect; nearly all actives have a fitted effect of over 55% in size
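Readout is total intensity of Hoechst-stained nuclei, excited at 405 nm and collected at 500-530 nm. Compound treatment lasted 48 hr at 37 C in 5% CO2 before staining.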
IL-1B inflam inh = blocks inflammasome-driven IL-1 beta release; hit rate 4.7% among 360,000; THP-1 LPS/ATP IL-1B secretion, AlphaLISA, 16 h; hits give low values; activity change, % at 57.5 µM; in the data active = activity change below about -50%; inconclusive = mostly about -30% to -49%; also: % is scaled to controls: 0 for no effect and ±100 for the full control effect
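Secreted IL-1B measured by AlphaLISA bead assay after 16 h compound exposure of THP-1 cells; compounds (final up to 57.5 uM) added 1 h before LPS (250 ng/mL) and ATP (1.25 mM) stimulation; lower signal means less secretion.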
DT40 TDP1 CPT = DT40-hTDP1 cell growth loss with CPT; Potency, µM (titrated, usually from 46.2 µM), inactives show at the top dose activity change, negative = growth inhibition, hits mostly inhibitors; chicken DT40 Tdp1-/-;hTDP1 cells + 20 nM CPT, ATP luminescence, 48 h; hit rate 12% among 420,000; also: potency is read from the fitted curve at half-maximal effect; % is scaled to controls: 0 for no effect and ±100 for the full control effect; nearly all actives have a fitted effect of over 55% in size
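Chicken DT40 Tdp1-/- cells complemented with human TDP1, 400 cells/well, exposed to compounds plus 20 nM camptothecin for at least 48 h at 37 C; viability read as ATP content by CellTiter-Glo luminescence.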
* marks the source's active call; other numbers are inactive results; ? = inconclusive; · = no result shown; ! = not active in a repeat; [ ] = dose if it differs, or a comment. In the library only some 19% were active in any assay of this set; here they are far more common. Unless noted, calls follow the shape of the dose curve; as a rule, active = well fitted curve in the direction sought with a large enough effect; inconclusive = small, poorly fitted or top-dose-only effect, or another doubt; inactive = no such curve, though single readings can be large; an effect the other way counts as inactive or inconclusive.

SMILES	Chronic BCR inh	MCF10A rereplic	TDP1 cell noCPT	SW480 rereplic	IL-1B inflam inh	DT40 TDP1 CPT
O=C(CSc1nc2ccccc2c(=O)[nH]1)c1ccc(O)c(O)c1	?	22%	-13%	2%	3	-26%
O=C1C2C3c4ccccc4C(c4ccccc43)C2C(=O)N1Cc1cccnc1 (stereo not drawn)	-1%	-3%	18µM*	-2%	-2	?
Nn1c(SCC(=O)NC2CCCC2)nnc1C(F)(F)F	·	·	-11%	·	8	-9%
Cc1cc2ncn(-c3ncnc4scc(-c5ccccc5)c34)c2cc1C	-1%	24%	18µM*	-1%	-6	?
Cc1cccc(NC(=O)CCC(=O)N/N=C/c2ccc(O)cc2O)c1	?	?	?	6.5µM*	146	-94%
CN(C)CC(C)(C)CNC(=S)Nc1ccc(S(=O)(=O)N2CCOCC2)cc1	0%	7%	?	26µM*	0	-12%
O=C1C=CC(=O)N1N(c1ccccc1)c1ccccc1	?	5.2µM*	21µM*	?	?	10µM*
Cc1csc(Nc2ccc(C(=O)O)cc2)n1	?	1%	-1%	-8%	-4	3%
CCCOC(=O)c1ccc(OCC(O)Cn2c(C)nc3ccccc32)cc1 (stereo not drawn)	1%	13%	2.6µM*	-10%	33	2.6µM*
Cc1cnc(C)c(-c2cc(F)cc3c2OC(CNC(=O)C2CCOC2)C3)n1 (stereo not drawn)	·	·	2%	·	·	-1%[9.04 µM]
CCN1C(=NCc2cccc(Cl)c2)N[C@@H](c2cccc(F)c2)C(C(=O)OC)=C1C	?	-13%	18µM*	?	-70*	?
BrC(/C=N/Nc1nc(N2CCOCC2)nc(N2CCOCC2)n1)=C/c1ccccc1	?	?	21µM*	?	?	16µM*
CCCn1c2ccccc2c2nnc(SCCN3CCOCC3)nc21	4%	-2%	?	-1%	-18	?
Cc1csc2nc(-c3ccc(NS(=O)(=O)c4cc(F)ccc4F)cc3)cn12	·	·	-22%	·	·	-10%
O=C(NCCc1ccc(Cl)cc1)c1ccc2c(c1)OCCO2	0%	-2%	?	-2%	0	-23%
CCc1nc2c(OCc3ccc(F)cc3)cccn2c1N(C)C(=O)c1ccc(C)cc1	·	·	?	·	-4	15µM*
CC[C@]1(O)C[C@@H]2CN(CCc3c([nH]c4ccccc34)[C@](C(=O)OC)(c3cc4c(cc3OC)N(C=O)[C@H]3[C@@](O)(C(=O)OC)[C@H](C(=O)OC)[C@@]5(CC)C=CCN6CC[C@]43[C@H]65)C2)C1	·	·	0.019µM*	·	·	0.027µM*
CN1CCN(C(=S)Nc2ccccc2Cl)CC1	-1%	-5%	?	?	-16	-26%
CC1Cc2ccccc2C[N+]1(C)CC(=O)c1cccc([N+](=O)[O-])c1 (stereo not drawn)	·	·	?	·	·	-27%
O=C1CCCC2=C1C(c1ccc3c(c1)OCO3)c1c([nH]n(-c3ccccc3)c1=O)N2 (stereo not drawn)	1%	2%	13µM*	-3%	-9	-20%
CSc1ccccc1OCc1cc(C(=O)NC2CCc3ccccc32)no1 (stereo not drawn)	0%	-1%	7%	21%	40	-11%
CC1Nc2ncnc(N3CCN(c4ccccc4)CC3)c2N(Cc2ccccc2)C1=O (stereo not drawn)	-7%	11%	16µM*	-2%	9	?
COc1ccc(Cl)cc1C=CC=NNS(=O)(=O)c1ccc(C)cc1	·	?	16µM*	-2%	-4	18µM*
CC1(C(=O)Nc2cnc3ccccc3c2)CCN1Cc1ccc2ccccc2c1 (stereo not drawn)	·	·	?	·	-11	15µM*
Cc1ccc(C)c(NC(=O)Cn2cc(S(=O)(=O)c3ccc(F)cc3)c(=O)c3cc(F)ccc32)c1	·	·	-8%	·	·	5%
SMILES	Chronic BCR inh	MCF10A rereplic	TDP1 cell noCPT	SW480 rereplic	IL-1B inflam inh	DT40 TDP1 CPT
COC(=O)C1=C(C)N(Cc2ccccc2)C(=NCCc2c[nH]c3ccccc23)N[C@H]1c1cccc(C(F)(F)F)c1	?	9%	16µM*	?	-50*	?
Cc1ccc(Nc2cc(C)c(C#N)c3nc4ccccc4n23)c(C)c1	·	·	13µM*	·	·	15µM*
O=C(NCc1c(Cl)cccc1Cl)c1[nH]c(C(F)(F)F)nc1-c1ccccc1	·	·	-14%	·	10	1%
O=C(NCc1cccs1)c1ccc(CS(=O)Cc2ccc(Cl)cc2)o1 (stereo not drawn)	·	·	?	·	-15	?
Cc1nn(C)c(C)c1CN(C)C(=O)c1cnn2c1NC(c1ccccc1)CC2C(F)(F)F (stereo not drawn)	?	1%	?	4%	45	?
COc1ccc(NC(=O)c2ccc3c(=O)n(Cc4ccco4)c(=S)[nH]c3c2)c(OC)c1	5%	-5%	13µM*	-10%	21	?
CCOc1ccccc1N(CC(=O)NC(C)(C)C)C(=O)CCC(=O)Nc1nccs1	6%	4%	-1%	?	-6	5%
COc1cccc(C(c2sc3nc(-c4ccco4)nn3c2O)N2CCOCC2)c1 (stereo not drawn)	?	·	-10%	·	·	-3%
C/C(=N\Nc1ccc([N+](=O)[O-])cc1)c1ccc(N2CCOCC2)cc1	4%	-1%	-5%	0%	18	6%
CCOCCCNC(=S)NCCCNc1nc2c(C)cc(C)cc2cc1C#N	8%	-17%	18µM*	-6%	-28	8.2µM*
Nc1nc(/C(=C/CC(=O)O)C(=O)NC2C(=O)N3C(C(=O)O)=CCSC23)cs1 (stereo not drawn)	·	-1%	·	-3%	·	·
OC(c1ccccc1)(c1ccccc1)C1CCN(CCCOc2ccc(F)cc2)CC1	·	·	?	·	-53*	?
COc1ccc(/C(C)=N/Nc2nncc3ccccc23)cc1	1%	-8%	-18%	-6%	1	9%
